Measurements reported in the supplement of paper PMC10732440.
± gives the standard deviation of the averaged measurements.

The compounds below were run on Caenorhabditis elegans N2 infected with Nematocida parisii ERTm1 (assay: progeny production relative to DMSO uninfected control; higher = more progeny despite microsporidia infection (inhibition of infection with low host toxicity)). Conditions: infection time 6 days; 100 µM.
Summary of the method: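 Compound was pinned to 100 μM or 40 μM in 1% DMSO into 96-well plates containing K-medium, E. coli OP50, 15,000 N. parisii spores/μL and 100 synchronised wild-type C. elegans L1 larvae per well. Following 6 days of shaking at 21°C, worms were Rose Bengal-stained, scanned and counted with WorMachine, in three runs per compound and dose. Progeny production appears as a replicate-averaged percentage of spore-free vehicle wells.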

Compound	progeny production [%]
CNc1nc(=O)[nH]cc1F	12.9 ± 10
CC(C)(C)c1ccc(Oc2ccc(N)cc2)cc1	11.1 ± 5.3
Cc1[nH]c2ccccc2c1CCNCc1ccc(/C=C/C(=O)NO)cc1	9.79 ± 7.8
COc1ccc(-n2cnc3cc(NCc4ccco4)ccc32)cc1	17.2 ± 0.88
C[C@H](NC(=O)C(=O)Nc1ccccc1C(C)(C)C)C(=O)N[C@@H](CC(=O)O)C(=O)COc1c(F)c(F)cc(F)c1F	15 ± 11
CO[C@@]1(NC(=O)Cc2cccs2)C(=O)N2C(C(=O)O)=C(COC(N)=O)CS[C@@H]21	7.7 ± 7.8
Cc1ncc([N+](=O)[O-])n1CC(O)CN1CCOCC1 (centres undefined)	12.3 ± 8.3
CC1(C)[C@H](C(=O)O)N2C(=O)C[C@H]2S1(=O)=O	10.7 ± 7.8
CCCCN1C[C@H](O)[C@@H](O)[C@H](O)[C@H]1CO	13.9 ± 3.7
CN(C)CC(=O)Nc1ccc2[nH]c(=O)c3ccccc3c2c1	14.1 ± 5
NC(=O)[C@@H]1CC[C@@H]2CN1C(=O)N2OS(=O)(=O)O	22.2 ± 16
C[C@@H](NC(=O)c1ccccc1-c1ccccc1)B(O)O	21.8 ± 15
Cc1nc2ccc(Oc3ccccc3)cc2c2c1CCN2CCc1ccccc1	11.3 ± 9.1
O=C(NC(=O)N1CCCc2ccccc21)c1cccc(Cl)c1	19.9 ± 14
CCc1ccccc1OCCN1CCCCCC1	20.2 ± 6
Cc1nc2ccc(Cl)cc2c(-c2ccccc2)c1CC(=O)O	13.8 ± 12
CC(=O)NC[C@H]1CN(c2ccc(N3CCSCC3)c(F)c2)C(=O)O1	10.4 ± 6.2
Nc1nnc(-c2ccc(Cl)cc2)s1	16.3 ± 16
Nc1nc(O)c(Br)c(-c2cccc(Cl)c2)n1	12.1 ± 5.2
COC(=O)Nc1nc2c(C)cccc2[nH]1	78.2 ± 11

Compound	progeny production [%]
O[C@@](Cn1cnnn1)(c1ccc(F)cc1F)C(F)(F)c1ccc(-c2ccc(OCC(F)(F)F)cc2)cn1	11.8 ± 2.2
O=C(NN1C(=O)[C@@H]2[C@@H]3C=C[C@@H]([C@H]4C[C@@H]34)[C@@H]2C1=O)c1ccc(C(F)(F)F)cc1	9.48 ± 4
O=C(NCCN1CCCCC1)c1cccc(C(F)(F)F)c1	18.2 ± 16
O=c1cc(NCCCN[C@@H]2CCOc3c(Br)cc(Br)cc32)[nH]c2ccsc12	8.91 ± 4
OB1OCc2cc(Cl)ccc21	21.3 ± 17
CC1=C(/C=C/C(C)=C/C=C/C(C)=C/C(=O)Nc2ccc(O)cc2)C(C)(C)CCC1	11.6 ± 9.7
O=c1oc2ccc(Br)cc2cc1CSc1ncc[nH]1	11.1 ± 7.2
CC(Cc1ccccc1)C(=O)Nc1ccc(Cl)cc1C(=O)O (centres undefined)	14.4 ± 0.88
CC(C)(C)c1cc(C(=O)/C(C#N)=N/Nc2cccc(Cl)c2)no1	13.4 ± 11
Oc1cccc(C(Nc2nccs2)c2ccc3cccnc3c2O)c1 (centres undefined)	12.9 ± 2.9
CC(=O)O[C@H]1C[C@@]2(C)[C@@H](C[C@@H](O)[C@H]3[C@@]4(C)CC[C@@H](O)[C@@H](C)[C@@H]4CC[C@@]32C)/C1=C(\CCC=C(C)C)C(=O)O	16.9 ± 9.1
N=c1n(CCN2CCCCC2)c2ccccc2n1CC(O)COc1ccc(Cl)cc1Cl (centres undefined)	9.49 ± 8.7
COc1ccc(NC(=O)c2cc3ccccn3n2)cc1	13.6 ± 6
O=C1NC(=O)C(Br)=C1Br	30.7 ± 9.8
COc1ccc2nc(-c3ccccc3)cc(O)c2c1	8.32 ± 3.4
Cc1cc(C)n(O)c(=O)c1	14.8 ± 8.8
Oc1cc(-c2cccc3ccccc23)[nH]n1	18.4 ± 18
Nc1nc(F)nc2c1ncn2[C@H]1O[C@@H](CO)[C@H](O)[C@@H]1O	4.1 ± 1.2
COC(=O)Nc1nc2cc([S+]([O-])c3ccccc3)ccc2[nH]1 (centres undefined)	23 ± 20
